This is part of a sample that, as a whole, favours compounds with a hit. Of some 79,000 tested, about 15% had one in any assay. Values without a mark were called inactive. No stated cut-off is given here; in the data, active means growth inhibition above about 70%; inactive means the rest.

A short description of this assay: NCI Yeast Anticancer Drug Screen. Data for the mec2-1 strain (AID 157). The conditions noted are these: S. cerevisiae mec2-1 strain, at 50.0 µM, hits give high values. As to the method:
Growth inhibition of yeast strains with defined genetic alterations is measured as a screen for potential anti-cancer activity. Selected strains with alterations in DNA damage repair or cell cycle control were exposed to compounds and growth inhibition was measured relative to vehicle treated controls. The strain used in this assay is mec2-1
For the molecule `Cc1c(C(=O)/C=C/c2ccc(N(C)C)cc2)c(=O)n(-c2ccccc2)n1C`, the growth inhibition is -45.1%.

`CC1OS(=O)OC1C` (stereo not given): the growth inhibition is -23.6%.

As for `COC(=O)/C=C/c1ccc(OC(C)=O)c(OC)c1`, the growth inhibition is 3.55%.

Turning to `COC(=O)NN/C=C(\C=Nc1ccccc1)[N+](=O)[O-]`, the growth inhibition is 11.1%.

As for `CCn1c(C)nc([N+](=O)[O-])c1Sc1ncc[nH]1`, the growth inhibition was 0.7%.

On to `O=c1[nH]c(-c2ccccc2)nc(-c2ccccc2)c1Cc1cc2c(cc1O)OCC2`, for which the growth inhibition was -4.05%.

On to `c1ccc2[nH]c(N=Nc3cccc4c(N=Nc5cc6ccccc6[nH]5)cccc34)cc2c1`, for which the growth inhibition is -11.4%.

As to `COc1ccc(NC(=S)c2ccoc2C)cc1CC(=O)OC(C)C`, the growth inhibition is 18.4%.

Take `COc1ccc(N2C(=O)CCC2=O)cc1`: the growth inhibition is 0.25%.

In the case of `Cc1cccc(C(C)(C)C)c1NC(=O)C(=O)Cc1nc2ccccc2s1`, the growth inhibition was 7.05%.

Consider `COC(=O)C(Cc1ccccc1)NC(=O)C(CCC(=O)OCc1ccccc1)NC(=O)OC(C)(C)C` (stereo not given), for which the growth inhibition is 8.55%.

As for `CCCCCCCCCCCNc1ncnc2[nH]ncc12`, the growth inhibition is -16.5%.

With `O=C(c1ccc(Cl)cc1)C(c1ccccc1)N1CCCCC1` (stereo not given), the growth inhibition was -8.15%.

`Cc1c(C(=O)OCCCl)c(=O)n(-c2ccccc2)n1C`: the growth inhibition was -56.2%.

`O=S(=O)(/N=c1/ccc(NS(=O)(=O)c2ccccc2)cn1O)c1ccccc1`: the growth inhibition is 3.8%.

Turning to `CCOC(=O)NC(NC(=O)OCC)c1ccc(C(NC(=O)OCC)NC(=O)OCC)cc1`, the growth inhibition is 13.2%.

As for `CCCNC(=O)/C=C\S(=O)CCC` (stereo not given), the growth inhibition is 2.9%.

Consider `Cc1cc(Cl)ccc1NC(=O)Nc1c(Oc2ccc(Cl)cc2)ccc(Cl)c1S(=O)(=O)O`, for which the growth inhibition was 36.8%.

For `O=C1Nc2cccc3cc(NCC(O)CCl)cc1c23` (stereo not given), the growth inhibition is 8.5%.

Consider `CC12CCCC(C(=O)O)(C1)[C@H](C(C)(C)C(=O)O)CC2` (stereo not given in full), for which the growth inhibition is -40.9%.

For `NCCSCCC(=O)O`, the growth inhibition is -12.1%.

Turning to `O=c1nc(NCC23CC4CC(CC(C4)C2)C3)ccn1C1OC(CO)C(O)C1O` (stereo not given), the growth inhibition was -0.95%.

In the case of `O=c1[nH]c(=O)n(C2OC(CO)C(O)C2O)cc1I` (stereo not given), the growth inhibition was -9.95%.

`COc1cc(C)c(C#N)c(OC)n1`: the growth inhibition is -7.8%.

As to `CC(=O)Nc1ccc(Br)cc1`, the growth inhibition was -5.6%.

`N#Cc1nc(-c2ccccc2C(=O)O)oc1N`: the growth inhibition is 9.8%.

Turning to `c1csc(-c2cc(-c3ccsc3)c(-c3ccsc3)s2)c1`, the growth inhibition is -48.4%.

Turning to `C=CCOc1ccc(N)c([N+](=O)[O-])c1`, the growth inhibition was 41.5%.

`CC1(C)CC(=O)NC1=O`: the growth inhibition is 2%.

In the case of `OCCCN=C1CCCCC1`, the growth inhibition was -10.3%.

As to `Cc1cc2c(=O)cc(-c3ccccc3Cl)oc2c(C(=O)O)c1C`, the growth inhibition is -10.3%.

In the case of `O=C1C2=C(Nc3cc(Cl)ccc3N2)OC1c1c[nH]c2ccc(COc3ccccc3)cc12` (stereo not given), the growth inhibition was 6.6%.

For `O=C(O)C1CSCN1` (stereo not given), the growth inhibition is -22.9%.

With `CC(C)CCCC(C)C1CCC2C3CCC4CC5(C)C(CC4(C)C3CCC12C)C(=O)C5(Cl)Cl` (stereo not given), the growth inhibition is -2.7%.

In the case of `CC(=O)SCC(C)CCl` (stereo not given), the growth inhibition is -47.6%.

As to `Cc1ccc(S(=O)(=O)Nn2c(-c3ccccc3)c(C#N)c(-c3ccc([N+](=O)[O-])cc3)c(C#N)c2=O)cc1`, the growth inhibition is 16.2%.

`C=C1CC(C)(Cn2cnc3c(N)ncnc32)OC1=O` (stereo not given): the growth inhibition was 10.6%.

On to `O=C(Nc1ccc(Cl)cc1)Nc1nnc(-c2cc([N+](=O)[O-])cc([N+](=O)[O-])c2)o1`, for which the growth inhibition was 20.8%.

As for `CC1(C)C(=O)CCC2(C)C(OC(=O)c3ccc(C(=O)O)cc3)CCCC12` (stereo not given), the growth inhibition was 37.5%.

In the case of `Cc1cc(C)cc(Sc2c([N+](=O)[O-])ncn2C)c1`, the growth inhibition was 19.3%.

Source of the values: PubChem BioAssay (NCI).
